Measurements reported in ChEMBL document CHEMBL1961873, “Compounds: GSK PKIS; Assays: Nanosyn kinase panel” (2012).

Columns and labels:
[1] = molecular target: Casein kinase I isoform gamma-2 (Homo sapiens) (UniProt P78368); conditions: at 1 µM
[2] = molecular target: Casein kinase I isoform gamma-3 (Homo sapiens) (UniProt Q9Y6M4); conditions: at 0.1 µM
[3] = molecular target: Casein kinase I isoform gamma-3 (Homo sapiens) (UniProt Q9Y6M4); conditions: at 1 µM
[4] = molecular target: Cyclin-dependent kinase 1 (Homo sapiens) (UniProt P06493); conditions: at 0.1 µM
[5] = molecular target: Cyclin-dependent kinase 1 (Homo sapiens) (UniProt P06493); conditions: at 1 µM
[6] = molecular target: Cyclin-dependent kinase 2 (Homo sapiens) (UniProt P24941); conditions: at 0.1 µM
[7] = molecular target: Cyclin-dependent kinase 2 (Homo sapiens) (UniProt P24941); conditions: at 1 µM
[8] = molecular target: Cyclin-dependent kinase 2 (Homo sapiens) (UniProt P24941); conditions: at 0.1 µM; remark: listed apart in the source
[9] = molecular target: Cyclin-dependent kinase 2 (Homo sapiens) (UniProt P24941); conditions: at 1 µM; remark: listed apart in the source
[10] = molecular target: T1, CDK3/Cyclin E (Homo sapiens) (UniProt P24864+Q00526); conditions: at 0.1 µM
[11] = molecular target: T1, CDK3/Cyclin E (Homo sapiens); conditions: at 1 µM
[12] = molecular target: Cyclin-dependent kinase 4 (Homo sapiens) (UniProt P11802); conditions: at 0.1 µM
[13] = molecular target: Cyclin-dependent kinase 4 (Homo sapiens) (UniProt P11802); conditions: at 1 µM
[14] = molecular target: Cyclin-dependent kinase 5 (Homo sapiens) (UniProt Q00535); conditions: at 0.1 µM
[15] = molecular target: Cyclin-dependent kinase 5 (Homo sapiens) (UniProt Q00535); conditions: at 1 µM
[16] = molecular target: Cyclin-dependent kinase 6 (Homo sapiens) (UniProt Q00534); conditions: at 0.1 µM
[17] = molecular target: Cyclin-dependent kinase 6 (Homo sapiens) (UniProt Q00534); conditions: at 1 µM
[18] = molecular target: Dual specificity protein kinase CLK2 (Homo sapiens) (UniProt P49760); conditions: at 0.1 µM
[19] = molecular target: Dual specificity protein kinase CLK2 (Homo sapiens) (UniProt P49760); conditions: at 1 µM
[20] = molecular target: Dual specificity protein kinase CLK3 (Homo sapiens) (UniProt P49761); conditions: at 0.1 µM
Chain of Dual specificity protein kinase CLK3 (Homo sapiens) (P49761 whole entry, looked up): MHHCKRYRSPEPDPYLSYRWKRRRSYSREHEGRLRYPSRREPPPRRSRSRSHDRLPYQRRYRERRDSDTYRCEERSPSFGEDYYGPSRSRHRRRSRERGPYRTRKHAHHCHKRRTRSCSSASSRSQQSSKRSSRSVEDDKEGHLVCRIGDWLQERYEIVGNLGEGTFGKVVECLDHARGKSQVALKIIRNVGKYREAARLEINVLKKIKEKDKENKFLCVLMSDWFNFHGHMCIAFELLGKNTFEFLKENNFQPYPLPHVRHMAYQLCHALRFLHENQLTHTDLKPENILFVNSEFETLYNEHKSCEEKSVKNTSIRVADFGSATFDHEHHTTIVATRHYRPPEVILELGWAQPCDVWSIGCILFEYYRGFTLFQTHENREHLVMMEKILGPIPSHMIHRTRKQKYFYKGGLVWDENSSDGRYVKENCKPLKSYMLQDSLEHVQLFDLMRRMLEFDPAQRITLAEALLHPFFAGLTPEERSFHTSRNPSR

Chain of Cyclin-dependent kinase 6 (Homo sapiens) (Q00534 whole entry): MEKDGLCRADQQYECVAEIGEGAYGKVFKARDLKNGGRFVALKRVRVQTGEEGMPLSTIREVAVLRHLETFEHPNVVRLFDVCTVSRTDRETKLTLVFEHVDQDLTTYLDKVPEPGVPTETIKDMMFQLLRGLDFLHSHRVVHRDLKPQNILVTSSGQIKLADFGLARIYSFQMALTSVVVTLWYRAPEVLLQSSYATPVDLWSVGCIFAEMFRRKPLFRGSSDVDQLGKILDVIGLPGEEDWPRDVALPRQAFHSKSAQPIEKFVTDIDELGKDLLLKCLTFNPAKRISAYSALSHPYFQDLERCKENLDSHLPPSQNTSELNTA
T1 sequence (P24864 whole entry, looked up): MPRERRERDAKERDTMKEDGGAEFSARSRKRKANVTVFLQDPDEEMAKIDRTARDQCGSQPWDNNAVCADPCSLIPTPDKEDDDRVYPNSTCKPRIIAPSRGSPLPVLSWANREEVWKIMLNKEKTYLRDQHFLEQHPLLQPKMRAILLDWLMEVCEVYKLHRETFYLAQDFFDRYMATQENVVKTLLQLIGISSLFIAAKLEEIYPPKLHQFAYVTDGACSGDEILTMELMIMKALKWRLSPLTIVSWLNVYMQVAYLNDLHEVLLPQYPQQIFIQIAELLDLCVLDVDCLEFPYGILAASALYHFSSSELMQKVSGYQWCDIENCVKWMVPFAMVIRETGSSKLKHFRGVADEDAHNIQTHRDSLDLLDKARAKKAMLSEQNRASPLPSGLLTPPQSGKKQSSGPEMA
T1 sequence (Q00526 whole entry, looked up): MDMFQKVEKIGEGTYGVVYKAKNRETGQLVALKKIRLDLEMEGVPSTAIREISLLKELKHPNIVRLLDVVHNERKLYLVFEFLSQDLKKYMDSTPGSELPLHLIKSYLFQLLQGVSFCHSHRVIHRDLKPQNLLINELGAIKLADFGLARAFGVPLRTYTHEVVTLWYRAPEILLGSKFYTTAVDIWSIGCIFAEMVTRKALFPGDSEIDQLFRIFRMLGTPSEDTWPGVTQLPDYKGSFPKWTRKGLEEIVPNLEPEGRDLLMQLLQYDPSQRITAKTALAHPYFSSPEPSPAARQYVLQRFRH
Chain of Casein kinase I isoform gamma-3 (Homo sapiens) (Q9Y6M4 whole entry, looked up, canonical isoform): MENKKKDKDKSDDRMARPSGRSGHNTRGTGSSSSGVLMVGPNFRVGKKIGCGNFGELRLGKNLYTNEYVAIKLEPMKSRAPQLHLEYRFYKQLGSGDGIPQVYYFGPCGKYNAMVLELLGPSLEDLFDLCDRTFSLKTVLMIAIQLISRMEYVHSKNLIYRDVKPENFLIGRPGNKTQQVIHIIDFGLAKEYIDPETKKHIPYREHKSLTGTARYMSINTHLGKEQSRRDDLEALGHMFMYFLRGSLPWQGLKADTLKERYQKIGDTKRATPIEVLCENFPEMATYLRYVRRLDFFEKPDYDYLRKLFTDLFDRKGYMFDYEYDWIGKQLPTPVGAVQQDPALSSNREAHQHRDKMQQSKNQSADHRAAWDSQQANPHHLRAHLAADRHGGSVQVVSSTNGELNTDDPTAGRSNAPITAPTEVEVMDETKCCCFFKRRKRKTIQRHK
Chain of Dual specificity protein kinase CLK2 (Homo sapiens) (P49760 whole entry, looked up): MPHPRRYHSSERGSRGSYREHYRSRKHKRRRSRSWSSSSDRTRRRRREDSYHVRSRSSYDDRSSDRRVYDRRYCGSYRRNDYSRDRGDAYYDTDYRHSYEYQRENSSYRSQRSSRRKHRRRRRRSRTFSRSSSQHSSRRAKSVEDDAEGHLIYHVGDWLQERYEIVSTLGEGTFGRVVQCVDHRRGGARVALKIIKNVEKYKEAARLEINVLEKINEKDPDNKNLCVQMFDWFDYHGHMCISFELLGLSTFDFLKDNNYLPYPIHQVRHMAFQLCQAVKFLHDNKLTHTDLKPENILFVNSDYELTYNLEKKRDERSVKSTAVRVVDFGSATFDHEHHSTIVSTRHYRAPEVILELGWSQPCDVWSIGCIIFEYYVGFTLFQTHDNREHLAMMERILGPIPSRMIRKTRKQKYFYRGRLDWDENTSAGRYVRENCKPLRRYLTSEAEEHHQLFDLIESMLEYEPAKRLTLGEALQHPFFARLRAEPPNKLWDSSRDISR
Chain of Casein kinase I isoform gamma-2 (Homo sapiens) (P78368 whole entry, looked up, canonical isoform): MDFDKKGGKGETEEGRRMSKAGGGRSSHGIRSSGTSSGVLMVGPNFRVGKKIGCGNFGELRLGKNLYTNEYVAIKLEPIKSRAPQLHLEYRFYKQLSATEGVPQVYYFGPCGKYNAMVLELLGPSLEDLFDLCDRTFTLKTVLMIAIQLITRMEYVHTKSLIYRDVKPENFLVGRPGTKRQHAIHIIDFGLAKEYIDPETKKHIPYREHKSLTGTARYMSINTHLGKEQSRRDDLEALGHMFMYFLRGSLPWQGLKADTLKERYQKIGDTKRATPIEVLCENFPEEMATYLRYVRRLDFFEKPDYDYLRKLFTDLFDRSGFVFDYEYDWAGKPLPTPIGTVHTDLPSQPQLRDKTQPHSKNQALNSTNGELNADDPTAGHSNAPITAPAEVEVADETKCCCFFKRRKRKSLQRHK
Chain of Cyclin-dependent kinase 5 (Homo sapiens) (Q00535 whole entry, looked up): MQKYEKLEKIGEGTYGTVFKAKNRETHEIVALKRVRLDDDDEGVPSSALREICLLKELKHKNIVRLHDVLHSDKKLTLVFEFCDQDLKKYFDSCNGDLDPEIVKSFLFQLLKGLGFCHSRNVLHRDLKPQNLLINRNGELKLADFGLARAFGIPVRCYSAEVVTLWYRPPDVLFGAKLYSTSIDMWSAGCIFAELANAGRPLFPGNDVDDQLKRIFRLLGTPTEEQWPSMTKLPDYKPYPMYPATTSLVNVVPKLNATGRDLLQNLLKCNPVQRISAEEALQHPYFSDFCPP
Chain of Cyclin-dependent kinase 1 (Homo sapiens) (P06493 whole entry, looked up): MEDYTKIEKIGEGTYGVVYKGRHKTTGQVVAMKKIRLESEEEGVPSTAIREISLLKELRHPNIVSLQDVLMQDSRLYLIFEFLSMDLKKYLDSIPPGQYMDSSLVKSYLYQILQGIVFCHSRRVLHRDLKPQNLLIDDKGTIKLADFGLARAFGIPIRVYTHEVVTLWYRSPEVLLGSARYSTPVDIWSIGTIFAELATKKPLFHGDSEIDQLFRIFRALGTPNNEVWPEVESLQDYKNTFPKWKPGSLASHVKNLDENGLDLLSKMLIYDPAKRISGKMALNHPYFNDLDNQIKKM
Chain of Cyclin-dependent kinase 4 (Homo sapiens) (P11802 whole entry): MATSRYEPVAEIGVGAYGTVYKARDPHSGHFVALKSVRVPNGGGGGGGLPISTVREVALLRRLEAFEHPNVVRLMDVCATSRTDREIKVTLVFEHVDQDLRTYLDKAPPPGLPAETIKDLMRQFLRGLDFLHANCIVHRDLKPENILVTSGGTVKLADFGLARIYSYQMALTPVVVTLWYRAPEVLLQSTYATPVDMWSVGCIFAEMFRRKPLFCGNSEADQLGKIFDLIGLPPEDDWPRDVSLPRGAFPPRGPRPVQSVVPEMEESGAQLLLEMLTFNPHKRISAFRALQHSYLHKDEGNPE

| Structure (SMILES) | inhibition [1] [%] | inhibition [2] [%] | inhibition [3] [%] | inhibition [4] [%] | inhibition [5] [%] | inhibition [6] [%] | inhibition [7] [%] | inhibition [8] [%] | inhibition [9] [%] | inhibition [10] [%] | inhibition [11] [%] | inhibition [12] [%] | inhibition [13] [%] | inhibition [14] [%] | inhibition [15] [%] | inhibition [16] [%] | inhibition [17] [%] | inhibition [18] [%] | inhibition [19] [%] | inhibition [20] [%] |
| --- | --- | --- | --- | --- | --- | --- | --- | --- | --- | --- | --- | --- | --- | --- | --- | --- | --- | --- | --- | --- |
| CC(C)c1ccc(Nc2nccc(-c3cnn4ncccc34)n2)cc1 | 24.9 | 1.13 | 13.6 | 21.5 | 64 | 19.8 | 78.7 | 22.8 | 64.5 | 1.82 | 39 | 9.51 | 39.5 | 12.7 | 51.4 | 3.4 | 19.4 | 14 | 65.3 | 3.13 |
| CN1CCN(C(=O)c2ccc(NC(=O)Nc3ccc(N(C)c4ccnc(Nc5ccc(CS(C)(=O)=O)cc5)n4)cc3)cc2)CC1 | 1.64 | 1.17 | 1.29 | 2.37 | 5.28 | 4.51 | 10.8 | 0.96 | 5.93 | -1.55 | 2.12 | 2.05 | 5.68 | 1.54 | 8.48 | -6.28 | 3.8 | 0.17 | 3.57 | 0.18 |
| Cc1cc(-c2ccccn2)cc(C)c1/C=C/c1cncc(-c2nn[nH]n2)c1 | 6.46 | 2.01 | 4.69 | 3.71 | 5.82 | 2.14 | 2.77 | 3.02 | 7.32 | -2.85 | -2.71 | 6.05 | 8.73 | 3.27 | 5.72 | 1.94 | 5.55 | 0.95 | 1.77 | 0.5 |
| COC(=O)Nc1nc2cc(Oc3ccc(NC(=O)Nc4cccc(Br)c4)cc3)ccc2[nH]1 | 1.6 | -0.42 | 1.82 | 1.34 | 2.26 | 3.2 | -0.87 | 1.48 | 2.15 | 2.04 | -4.35 | 2.4 | 2.61 | 0.44 | 1.22 | -3.24 | 0.22 | 0.85 | 1.48 | 1.73 |
| CCS(=O)(=O)c1ccc(OC)c(Nc2nccc(N(C)c3ccc4c(C)n[nH]c4c3)n2)c1 | 4.44 | 3.36 | 3.45 | 0.39 | 1.28 | 1.59 | 3.06 | 2.45 | 3.56 | 0.61 | -2.55 | 3.02 | 4.42 | 0.13 | 0.33 | -0.16 | -1.74 | 0.8 | 0.04 | 1.1 |
| CN(C)c1cc2c(Nc3ccc4c(cnn4Cc4ccccc4)c3)ncnc2cn1 | 2.69 | 1.93 | 2.19 | 0.49 | 1.95 | 1.76 | 4.21 | 2.18 | 3.51 | 0.35 | -0.2 | 2.4 | 4.36 | 0.57 | 1.24 | -3.6 | -0.22 | 0.87 | -0.06 | 0.92 |
| COc1cc2ncn(-c3cc(OCc4ccccc4S(C)(=O)=O)c(C#N)s3)c2cc1OC | 3.78 | 2.68 | 2.61 | 1.59 | 6.07 | 2.46 | 5.28 | 4.39 | 5.94 | 0.41 | 2.11 | 3.64 | 3.7 | 1.86 | 3.42 | 6.66 | 3.82 | 0.22 | 10.8 | 2.39 |
| O=C1Nc2ccccc2/C1=C/Nc1ccc2[nH]c(=O)[nH]c2c1 | 7.61 | 3.84 | 7.65 | 1.63 | 8.12 | 2.91 | 7.88 | 3.74 | 12.8 | 5.68 | 8.57 | 3.34 | 11.3 | 3.13 | 24.1 | 18.1 | 59 | 6.03 | 30.4 | 1.23 |
| O=C1Nc2ccc(-c3cccnc3)cc2C1=Cc1cc(Br)c(O)c(Br)c1 | 4.44 | 3.31 | 3.74 | -0.12 | 1.23 | 2.18 | 1.15 | 3.46 | 5.04 | 0.27 | 2.98 | 3.31 | 3.8 | 1.01 | 1.79 | 5.85 | 6.68 | 32.2 | 84.6 | 7.23 |
| c1ccc(Nc2ncc(-c3ccccc3)o2)cc1 | 5.31 | 4.05 | 4.99 | 2.77 | 4.54 | 3.79 | 10.5 | 3.46 | 12.3 | 0.23 | 5.78 | 3.04 | 11.5 | 2.22 | 10.4 | 2.71 | 21.7 | 0.96 | 3.74 | -0.17 |
| COC(=O)c1ccc2c(c1)C(=Cc1cc(Br)c(O)c(Br)c1)C(=O)N2 | 6.12 | 3.75 | 5.04 | 1.54 | 2.24 | 8.07 | 7.32 | 2.47 | 4.31 | -5.06 | -1.48 | 3.47 | 4.69 | 1.03 | 2.5 | -4.09 | -4.12 | 8.63 | 50.1 | 0.44 |
| C[C@@H](Oc1cc(-n2cnc3ccc(OC[C@@H](O)CO)cc32)sc1C(N)=O)c1ccccc1Cl | -0.43 | -1.73 | 1.34 | 0.5 | 3.21 | 1.64 | 2.63 | -2.32 | 3.99 | 1.36 | 1.56 | -0.86 | 0.89 | 0.29 | 1.88 | -1.79 | -0.4 | 1.72 | 7.52 | 0.13 |
| CS(=O)(=O)Nc1cccc(-c2ccc3c(NC(=O)C4CC4)n[nH]c3c2)c1 | 0.91 | 0.37 | 1.22 | 1.04 | 3.4 | 1.58 | 6.73 | 1.31 | 4.6 | 2.08 | 3.8 | 0.3 | 2.88 | 0.92 | 2.86 | -5.62 | 6.33 | 2.8 | 3.81 | -0.87 |
| [O-][S+]1CCN(Cc2ccc(-c3ccc4ncnc(Nc5ccc(OCc6ccccc6)c(Cl)c5)c4c3)o2)CC1 | 1.66 | 0.73 | 4.22 | 1.22 | 1.4 | 2.81 | 2.09 | 0.43 | 1.73 | -1.53 | -1.44 | 0.13 | 3.22 | 0.19 | 0.51 | -0.89 | 0.14 | -0.72 | 0.49 | 0.43 |
